# Source: PubChem BioAssay
# NSD2 inh: NSD2 (human) methyltransferase inhibition. O96028. NSD2 peptide methylation, AlphaScreen, 120 min. inhibition, % at 12.5 µM. hit rate 0.54% among 310,000. AID 743445; in the data active = inhibition above about 50%
# CFTR F508del cor: correctors of CFTR F508del function in bronchial epithelial cells; activity (quench increase), % at 7.58 µM; CFBE cells, YFP halide quenching; stimulated with forskolin plus potentiator P3; % fluorescence drop versus neutral controls; hit rate 0.36% among 350,000;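 active = mean added fluorescence quench of at least 8% versus neutral control, with both replicates also reaching 8%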;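 note: cells transiently co-express mutant CFTR-F508del with the halide-sensitive YFP; corrector assay measuring rescue of mutant channel to the surface after 24 h compound exposure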
# Env fusion inh: inhibitors of HIV Env-mediated cell fusion. hit rate 1.1% among 360,000. inhibition, % at 12.3 µM. HeLa-JRFL Env/CEM21 cell fusion, luciferase. AID 651610;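 active = mean replicate inhibition score of at least 50 and every replicate individually at or above 50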
# PglD inh: PglD (C. jejuni) enzyme inhibition; purified PglD enzyme, DTNB colorimetric CoA detection; inhibition, % at 12.5 µM; hit rate 0.098% among 360,000; in the data active = inhibition above about 16%, passing the limit was not always enough
# ALR inh: blocks human ALR sulfhydryl oxidase activity. AID 485317. hit rate 3.8% among 290,000. inhibition, % (no concentration beside the values). purified ALR, DTT oxidation, H2O2 HRP-luminol luminescence;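 active = mean replicate inhibition above about 79%, with every replicate also reaching it, limit read from the data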
# Target sequence (P55789 whole entry, looked up): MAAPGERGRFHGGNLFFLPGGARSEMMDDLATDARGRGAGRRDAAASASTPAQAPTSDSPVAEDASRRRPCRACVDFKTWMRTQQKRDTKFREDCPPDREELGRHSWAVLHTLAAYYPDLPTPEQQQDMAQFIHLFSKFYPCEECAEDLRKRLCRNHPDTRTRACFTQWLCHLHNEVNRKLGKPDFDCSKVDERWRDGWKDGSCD
# CASP6 VEID inh: blocks human caspase-6 cleavage activity. P55212. purified caspase-6, Z-VEID-R110 cleavage fluorescence. inhibition, % at 12.5 µM. hit rate 0.53% among 350,000;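 active = mean inhibition across replicates at least about 35%, with every replicate also reaching that limit, limit read from the data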
# Target sequence (P55212 24-179 limits assumed): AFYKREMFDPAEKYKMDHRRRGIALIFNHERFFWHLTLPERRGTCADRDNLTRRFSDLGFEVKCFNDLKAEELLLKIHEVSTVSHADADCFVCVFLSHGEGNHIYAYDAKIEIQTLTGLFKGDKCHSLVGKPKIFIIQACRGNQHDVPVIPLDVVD
# Target sequence (P55212 194-293 limits assumed): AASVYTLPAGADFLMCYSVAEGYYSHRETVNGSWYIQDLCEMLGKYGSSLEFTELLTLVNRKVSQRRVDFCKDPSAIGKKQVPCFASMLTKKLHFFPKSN
# A number is an active result; i = inactive; nt = no result given; [ ] = dose if it differs, or a comment. An excerpt weighted towards active compounds, which were near 4.1% of everything screened.
SMILES,NSD2 inh,CFTR F508del cor,Env fusion inh,PglD inh,ALR inh,CASP6 VEID inh
Cc1nc(C(F)(F)F)c(C(=O)O)cc1-c1nc(-c2ccccc2)cs1,i,i,i,i,94.7,i
O=C(CN1CCN(c2ccc(O)cc2)CC1)Nc1cc(S(=O)(=O)N2CCCC2)ccc1Cl,i,i,i,nt,90,i
CO[C@H]1CN(C)C(=O)c2cc(NS(=O)(=O)c3ccc(Cl)cc3)ccc2OC[C@@H](C)N(C)C[C@@H]1C,nt,i,61[16.7 µM],i,nt,i
CC1CCC/C(=N/Nc2nc3ccccc3s2)C1 (stereo not given),i,nt,i,nt,96.7,nt
O=C(O)c1ccc(S(=O)(=O)/N=C2\C=C(Nc3ccccc3F)C(=O)c3ccccc32)cc1,120,i,i,i,i,99
O=C(O)/C=C\C(=O)Nc1ccc(N2CCN(c3ccc(Cl)c(Cl)c3)CC2)cc1,i,i,i,i,i,i
C#CCNC(=O)CSCc1nc(-c2ccc(OCC)cc2)oc1C,i,nt,nt,nt,nt,nt
CC(C)NC(=O)c1ccc(COc2cccc3ccccc23)o1,i,9.8,i,i,nt,i
CCOC(=O)N1CCN(C(=O)CSCC(=O)Nc2nc(-c3ccc(-c4ccccc4)cc3)cs2)CC1,nt,i,i,i,i,i
O=C(NCc1ccccc1)c1cccc(COc2ccccc2Cl)c1,i,nt,i,i,i,i
C[C@H]1CN([C@@H](C)CO)C(=O)c2cc(Br)cnc2O[C@H]1CN(C)S(=O)(=O)c1ccc(F)cc1,nt,i,i,i,nt,i
C[C@@H]1CN([C@H](C)CO)C(=O)c2cc(NC(=O)NC3CCCCC3)ccc2O[C@H]1CN(C)S(=O)(=O)c1cn(C)cn1,nt,i,nt,i,nt,i
C[C@@H]1CCCCO[C@@H](CN(C)C(=O)Nc2ccc3c(c2)OCO3)[C@H](C)CN([C@H](C)CO)C(=O)c2cc(NC(=O)c3ccncc3)ccc2O1,nt,i,i,i,nt,i
CCCCNC(=O)C1(C)CCC(=O)N1C1CCN(Cc2ccccc2)CC1 (stereo not given),nt,i,64.1,i,nt,i
O=C(C[C@H]1C[C@H]2c3cc(NC(=O)c4ccc5c(c4)OCO5)ccc3O[C@H]2[C@H](CO)O1)NCc1ccc(Oc2ccccc2)cc1,nt,i,73.1[16.7 µM],i,nt,i
COc1cc(NCc2ccccc2O)c2ncccc2c1,i,i,i,i,nt,i
Cc1ccccc1NC(=O)Nc1ccc2c(c1)C(=O)N(C)[C@@H]1CC[C@H](CC(=O)O)O[C@H]1CO2,nt,i,i,i,nt,nt
CN(C)S(=O)(=O)N1C(=O)c2ccccc2C1=O,i,i,i,i,i,i
O=C(O)CCc1ccc(-c2ccc(Cl)cc2)o1,i,nt,i,i,97,nt
O=C(CSC1=NCCS1)Nc1nc2ccccc2s1,i,nt,i,i,90.4,nt
Cn1cc(/C=C/c2cc[n+](C)cc2)c2cc(Cl)ccc21,i,i,i,i,nt,i
CCc1nnc(NS(=O)(=O)c2ccc(NC(=S)NC(=O)c3ccccc3)cc2)s1,i,i,i,nt,95.7,nt
CCCn1c(CCl)nc2cc(S(=O)(=O)N3CCOCC3)ccc21,i,i,i,i,i,i
O=C(NCc1ccncc1)C(=O)NCC(c1ccco1)N1CCN(c2ccccc2)CC1 (stereo not given),i,i,i,nt,99.2,i
Cc1ccc(NC(=S)NNc2ccc(C(=O)O)cc2[N+](=O)[O-])cc1C,i,i,i,nt,99,i
SMILES,NSD2 inh,CFTR F508del cor,Env fusion inh,PglD inh,ALR inh,CASP6 VEID inh
O=C(NC1Cc2ccccc2C1)[C@H]1[C@H](CO)[C@H]2Cn3c(ccc(-c4ccccc4F)c3=O)[C@@H]1N2,nt,i,nt,i,nt,i
O=C(CSc1n[nH]c(-c2ccccc2)n1)c1ccccc1,nt,i,i,i,97.2,i
COc1ccc(CN(C)C[C@H]2Oc3ccc(NC(=O)C4CC4)cc3CC(=O)N([C@H](C)CO)C[C@H]2C)cc1,nt,i,i,i,nt,i
O=C(c1ccc(NC(=O)C(c2ccccc2)c2ccccc2)cc1)c1ccc(C(=O)O)c(C(=O)O)c1,i,i,i,i,94,i
Cc1oc(-c2ccccc2Cl)nc1CS(=O)CC(=O)NCc1ccc2c(c1)OCO2 (stereo not given),i,i,i,i,82,i
CCOC(=S)SCC(=O)Nc1nccs1,i,i,i,nt,87.6,i
CCOC(=O)N1CCC(NC(=O)c2ccc3c(c2)N=C(CC)c2cc(C)ccc2S3)CC1,i,i,i,i,i,i
O=C1CS(=O)(=O)C(c2ccccc2)N1c1ccc(Cl)cc1 (stereo not given),nt,i,i,i,nt,i
C[C@@H]1CN([C@H](C)CO)C(=O)c2cc(NS(=O)(=O)c3cn(C)cn3)ccc2O[C@@H](C)CCCCO[C@H]1CN(C)Cc1ccccc1,nt,i,i,i,nt,i
CCCNC(=O)N1C[C@H]2[C@@H](c3ccccc31)[C@@H](CO)N2CC1CCCCC1,nt,i,nt,i,nt,nt
O=C(CN1CCOCC1)N1CCCCN2[C@H](CO)[C@H](c3ccc(C#Cc4ccccc4F)cc3)[C@@H]2C1,nt,i,nt,i,nt,i
N#CC1=C(N)Oc2n[nH]c(-c3cccs3)c2C1c1ccco1 (stereo not given),i,nt,nt,i,75,nt
CC(C)C[C@H](NC(=O)c1nc[nH]c1C(=O)N[C@@H](CC(C)C)C(=O)OC(C)(C)C)C(=O)OC(C)(C)C,nt,i,70,i,i,i
COc1cccc(-c2nc(CS(=O)(=O)CC(=O)NCCc3ccc(OC)cc3OC)c(C)o2)c1,i,i,i,i,i,i
COC(=O)[C@]12C[C@H](CC(=O)NCc3ccc(OC)c(OC)c3)C(=O)N(CCC3=CCCCC3)C1=C[C@H](C(C)(C)C)O[C@@H]2C,nt,i,82,nt,nt,i
O=C(N/N=C/c1ccc(O)c(O)c1)N/N=C/c1ccc(O)c(O)c1,nt,i,i,i,100,75
CC(C)C[C@H]1COCc2cn(nn2)CC[C@H](Cc2ccccc2)C(=O)N1,nt,nt,i,nt,nt,i
CC(NCC(O)COc1ccc2ccccc2c1)c1ccccc1 (stereo not given),i,i,65,i,i,i
Cc1ccc(C(=O)OCC(=O)Nc2ccccc2N2CCOCC2)cc1,i,nt,nt,i,92.0,nt
O=C(C[C@@H]1CC[C@H]2[C@@H](COC[C@H](O)CN2Cc2ccc(Oc3ccccc3)cc2)O1)N1CCc2ccccc2C1,nt,i,i,i,nt,nt
COCC(=O)Nc1ccc2c(c1)C(=O)N(C)C[C@H](OC)[C@@H](C)CN(Cc1cc(F)ccc1F)[C@H](C)CO2,nt,i,i,i,nt,i
COCC(=O)Nc1ccc2c(c1)[C@H]1C[C@H](CC(=O)NCCN3CCCCC3)O[C@@H](CO)[C@H]1O2,nt,i,i,i,nt,i
COc1cc(CNc2ccc3[nH]c(=O)[nH]c3c2)cc(Cl)c1OCC(=O)NC(C)(C)C,i,nt,nt,i,98,nt
CC1CCN(Cc2c(C(=O)N/N=C/c3cc(Cl)ccc3O)nnn2-c2nonc2N)CC1,i,i,i,i,nt,i
Cc1cc(SCC(=O)N/N=C/c2ccc(O)c(O)c2)nc2ccccc12,i,i,i,i,nt,i
